Only some compounds are listed: those with a hit (about 0.9% of all), similar ones and a draw of the others.
PPARg SRC-1 ag: PPARgamma agonists recruiting SRC-1 coactivator, primary screen, biochemical | activation, % at 8 µM | PPARgamma-SRC-1 coactivator recruitment biochemical assay | Peroxisome proliferator-activated receptor gamma (Homo sapiens), P37231 | 200,000 tested, 0.41% active; in the data active = activation above about 19%;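 also: 0% = DMSO and 100% = reference agonist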
Target sequence (P37231 whole entry, looked up): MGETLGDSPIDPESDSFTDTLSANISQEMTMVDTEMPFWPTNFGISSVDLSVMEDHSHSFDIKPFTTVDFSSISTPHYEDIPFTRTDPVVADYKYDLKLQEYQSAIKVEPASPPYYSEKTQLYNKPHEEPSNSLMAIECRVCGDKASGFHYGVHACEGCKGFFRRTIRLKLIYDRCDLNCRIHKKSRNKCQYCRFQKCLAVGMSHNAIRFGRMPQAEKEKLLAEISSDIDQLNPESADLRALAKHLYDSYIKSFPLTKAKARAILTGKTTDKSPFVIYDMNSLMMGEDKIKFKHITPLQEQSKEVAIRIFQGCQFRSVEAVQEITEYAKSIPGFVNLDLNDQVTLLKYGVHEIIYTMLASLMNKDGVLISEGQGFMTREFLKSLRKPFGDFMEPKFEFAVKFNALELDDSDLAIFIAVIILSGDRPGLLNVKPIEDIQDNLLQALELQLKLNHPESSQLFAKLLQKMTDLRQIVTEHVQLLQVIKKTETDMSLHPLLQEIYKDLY
SRC2 TRFRET art: TR-FRET signal artefacts, primary screen, artefact control for PPARgamma SRC-2 agonist project, biochemical. 200,000 tested, 0.4% active. AID 1049, 2008. TR-FRET ratio at 8 µM. TR-FRET artefact counter-screen; active compounds read high
PPARg SRC-2 ag: agonists of PPARg-SRC-2 recruitment, primary screen, biochemical, HTS; PPARgamma LBD-SRC-2 recruitment; activation, % at 8 µM; 200,000 tested, 0.34% active; AID 1032, 2008; in the data active = activation above about 22%;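 also: 0% = vehicle and 100% = reference agonist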
SRC3 TRFRET art: TR-FRET detection interference compounds, artefact control for PPARgamma SRC-3 recruitment agonists, biochemical, TR-FRET ratio | TR-FRET artefact counter-screen, PPARgamma/SRC-3 format; active compounds read high | TR-FRET ratio at 8 µM | 99,000 tested, 0.39% active | AID 1048, 2008
PPARg SRC3 recr: PPARgamma agonists recruiting SRC-3 coactivator, primary screen, biochemical. 200,000 tested, 0.26% active. activation, % at 8 µM. biochemical PPARgamma/SRC-3 coactivator recruitment assay; in the data active = activation above about 23%;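 also: 0% = DMSO and 100% = reference agonist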
SRC1 TRFRET art: TR-FRET detection interference compounds, primary screen, artefact control for PPARgamma SRC-1 recruitment agonists, biochemical, TR-FRET emission ratio | 99,000 tested, 0.34% active | AID 1051, 2008 | TR-FRET detection artefact counter-screen; active compounds read high | TR-FRET ratio at 8 µM; in the data active = TR-FRET ratio above about 2300
Starred values were filed as active, the others as inactive; x = no result shown. Rule as the data show it, unless noted: active = TR-FRET ratio above about 2000; inactive = the rest.

SMILES | PPARg SRC-1 ag | SRC2 TRFRET art | PPARg SRC-2 ag | SRC3 TRFRET art | PPARg SRC3 recr | SRC1 TRFRET art
COc1ccc(C(=O)Nc2cc(C)c3c(=O)oc4ccccc4c3n2)cc1 | 24* | 1536 | 1 | x | -5 | x
CSc1ccc(/C=C/C(=O)c2ccc(NC(=O)Cc3ccccc3)cc2)cc1 | 5 | 2038* | 3 | x | 10 | x
COc1ccccc1N(CC(=O)NCC1CCCO1)C(=O)CCC(=O)Nc1nccs1 (stereo not drawn) | -2 | 1704 | 25* | x | -8 | x
Cc1cc2nc(-c3ccc(SCC(=O)Nc4ccc5c(c4)OCCO5)nc3)[nH]c2cc1C | 1 | 2267* | 3 | x | 1 | x
Cc1ccc2nc(N3CCN(C)CC3)c(C#N)cc2c1 | 3 | 1378 | -4 | x | -2 | x
Cc1cc2ccccc2n1CCNC(=O)c1ccc(S(=O)(=O)N2CCOCC2)cc1 | 0 | 1798 | 3 | 2905* | 3 | 2656*
C#CCSc1nnc(-c2ccccc2)c(=O)[nH]1 | 4 | 1756 | 22* | x | 9 | x
O=C(Cc1ccccc1)NCc1ccc2c(c1)OCO2 | 0 | 1270 | -1 | x | -6 | x
CN(Cc1ccc(OC(F)F)cc1)Cc1nc2c(Br)cc(Br)cc2c(=O)[nH]1 | 14 | 1842 | 10 | 2068* | 7 | 2212
Cc1ccc(OCC(=O)NNC(=O)C(=O)NC(C)(C)C)cc1 | 21* | 1515 | 7 | 1508 | 7 | 2454*
CCN(CC)c1ccc2cc(-c3nc4ccccc4n3C)c(=O)oc2c1 | -1 | 1610 | 1 | x | 10 | x
FC(F)Oc1ccc(NC(=S)NCc2ccccc2)cc1 | -2 | 1417 | -8 | 1564 | -2 | 1600
CC1=C(C(=O)Nc2ccc(F)c(F)c2)C(c2cccs2)NC(=S)N1 (stereo not drawn) | 17 | 1973* | 16 | 1907 | 8 | 2450*
CC1(C)CC(=O)C(C=Nc2ccccc2C(=O)O)=C(O)C1 | 6 | 1972* | 0 | x | 4 | x
COc1cc(OC)cc(-n2nnnc2SCC(=O)Nc2ccc(C(C)=O)cc2)c1 | 51* | 1477 | 7 | x | -1 | x
Cc1cc(SC(C)C(=O)O)nc2ccccc12 (stereo not drawn) | 7 | 1747 | 2 | 1737 | 2 | 1775
CCOC(=O)CSc1nnc(-c2cccs2)n1-c1ccccc1 | 6 | 1676 | 6 | x | 6 | x
NS(=O)(=O)c1cccc(NC(=O)COC(=O)CCCc2c[nH]c3ccccc23)c1 | 2 | 1792 | -7 | 1689 | 5 | 1685
O=C(NC1=NCCS1)c1cccc2ccccc12 | 1 | 1661 | -4 | 1617 | 1 | 1805
O=C(CCCn1c(=O)[nH]c2ccc(Br)cc2c1=O)NCc1ccc(Cl)cc1 | 31* | 1480 | 9 | 1575 | -3 | 3045*
NC(N)=N/N=C/c1ccc(Br)cc1 | 10 | 1681 | -1 | 1566 | 5 | 1941
COc1ccc(-n2c(SCCC#N)nnc2-c2cc(Cl)ccc2OC)cc1Cl | 10 | 2116* | 6 | x | 22 | x
c1ccc(-c2nnsc2-c2ncc[nH]2)cc1 | -5 | 1496 | 2 | 1443 | 1 | 1803
O=C(CCNC(=O)Cn1ccc2ccccc2c1=O)NCc1ccccn1 | -3 | 1424 | -8 | 1380 | -5 | 1839
S=C(c1ccc(-c2cccc(Cl)c2)o1)N1CCOCC1 | -2 | 1576 | 21 | 1464 | 1 | 1854
COc1cc(NC(C)=O)ccc1-c1cc2ccccc2oc1=O | 16 | 1672 | 12 | 1621 | 1 | 1840
CC1CCN(S(=O)(=O)c2ccc(C(=O)Nc3sccc3C(N)=O)cc2)CC1 | 29* | 1507 | -2 | x | -1 | x
Cc1ccc(OCC(=O)NS(=O)(=O)c2ccccc2)cc1 | 11 | 1545 | -2 | 1655 | 7 | 1979
CN=C(Nc1ccc(C(=O)OC)s1)c1ccc(Cl)cc1 | -2 | 1440 | 1 | 1316 | 4 | 1709

High-throughput results as filed in PubChem.
